Screens deposited in PubChem by National Center for Advancing Translational Sciences (NCATS).
Pf growth 96h = P. falciparum growth inhibition at 96 hours | P. falciparum luciferase reporter growth, 96 h | actives 6.9% (n = 320,000) | Potency, µM (titrated, usually from 28.7 µM), for the others: at the top dose activity change, negative = inhibition, usual class: inhibitors | AID 504834; further: potency means the concentration at half of the fitted maximal effect; on the % scale 0 is the no-effect control and ±100 the full control effect
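Two parasite generations (96 h, 37 C, 5% CO2) of compound exposure in infected erythrocytes (0.05% parasitemia, 2% hematocrit). Luciferase-reporter P. falciparum; decreased luminescence indicates inhibited growth, aimed at apicoplast-acting delayed death.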
SARS PLP yeast = blocks SARS-CoV papain-like protease in a yeast assay | S. cerevisiae expressing SARS-CoV PLpro, growth rescue | Potency, µM (highest dose often 32.9 µM), for the others: top-dose activity, positive = growth rescue, actives largely listed as activators | actives 0.19% (n = 330,000); calls by dose curve; further: potency means the concentration at half of the fitted maximal effect; 0% is about no effect; nearly all actives have a fitted effect of over 55% in size
Sm TGR inh = inhibitors of Schistosoma mansoni thioredoxin glutathione reductase; actives 3% (n = 360,000); purified TGR, DTNB reduction, TNB absorbance 405 nm; AID 485364; Potency, µM (doses to about 114 µM), inactives show top-dose activity change, negative = inhibition, most hits filed as inhibitors; Q962Y6; further: potency means the concentration at half of the fitted maximal effect; on the % scale 0 is the no-effect control and ±100 the full control effect; nearly all actives have a fitted effect of over 60% in size
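First, TGR (20 nM dispensed) and NADPH were mixed with compound. Second, a 15 min room-temperature incubation followed. Third, further NADPH and then DTNB were added to start the reaction. Finally, TNB absorbance was monitored kinetically.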
Pf growth 48h = inhibits P. falciparum growth in the first generation, 48 h | P. falciparum luciferase growth in erythrocytes, 48 h | actives 5.9% (n = 310,000) | Potency, µM (top dose mostly 28.7 µM), without a hit: at the highest dose activity change, negative = inhibition, usual class: inhibitors; further: potency means the concentration at half of the fitted maximal effect; on the % scale 0 is the no-effect control and ±100 the full control effect
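Growth was read as firefly luciferase luminescence after a 48 h, 37 C, 5% CO2 exposure of compounds to reporter-bearing P. falciparum cultures (0.1% parasitemia, 2% hematocrit final) in Albumax-supplemented RPMI 1640.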
HCMV antiviral = human cytomegalovirus inhibition. HFF cells, HCMV-luciferase reporter, 72 h; hits give low values. activity change, negative = inhibition, % at 57.5 µM. actives 4.5% (n = 410,000); in the data active means activity change below about -60%; inconclusive means no clear call, values can overlap the other calls; inactive means above about -39%; further: on the % scale 0 is the no-effect control and ±100 the full control effect
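After 16 h attachment at 37C, HFF cells received test compound and HCMV-luciferase (1 PFU/cell); reporter luminescence read 72 h later, data normalized against buffer-only and known inhibitor Salinomycin.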
HCV inhibitor = inhibitors of hepatitis C virus infection; Potency, µM (top dose mostly 41.8 µM), inactives show top-dose activity change, negative = inhibition, hits mostly inhibitors; actives 3.4% (n = 340,000); Huh7.5.1 HCVcc-Cre infection, luciferase reporter, 44 h; further: potency means the concentration at half of the fitted maximal effect; on the % scale 0 is the no-effect control and ±100 the full control effect
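Compounds are dispensed onto cells plated 4 h earlier at 1,000 per well, with HCVcc-Cre virus (about 0.5 moi) added next. Following 44 h of culture, luminescent signal is measured for 15 sec after 15 min with substrate at room temperature.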
* marks the source's active call; other numbers are inactive results. Shown are actives, neighbours in structure and some others; about 15% of the full set was active somewhere. Unless noted, the call rests on the fitted dose curve; in most records, active means well fitted curve in the direction sought with a large enough effect; inconclusive means small, poorly fitted or top-dose-only effect, or another doubt; inactive means no such curve, though single readings can be large; an effect the other way counts as inactive or inconclusive.

COc1ccc(-c2csc(NC(=O)Cc3cc(OC)c(OC)c(OC)c3)n2)cc1OC was read as Pf growth 96h 12µM*, SARS PLP yeast -3%, Sm TGR inh 1%, Pf growth 48h inconclusive, HCMV antiviral inconclusive and HCV inhibitor inconclusive.
`CCOC(=O)/C(C#N)=C\c1c(OCC)n(CC)c2ccccc12` gave Pf growth 96h 12µM*, SARS PLP yeast -25%, Sm TGR inh -26%, Pf growth 48h inconclusive, HCMV antiviral -69* and HCV inhibitor inconclusive.
`Cn1c(=O)c2c(nc(SCCN3CCOCC3)n2Cc2ccc(F)cc2)n(C)c1=O` gave Pf growth 96h inconclusive, SARS PLP yeast 8%, Sm TGR inh 7%, Pf growth 48h -10%, HCMV antiviral 142 and HCV inhibitor 3%.
For Cc1ccccc1-c1cc(C(=O)NCc2cccc(Br)c2)nn1CC1CC(c2cccc([N+](=O)[O-])c2)=NO1 (centres undefined) the results were SARS PLP yeast 1%, HCMV antiviral -8 and HCV inhibitor inconclusive.
`O=C(NCCCN1CCOCC1)c1ccc(Sc2ccc(Br)cc2)c([N+](=O)[O-])c1` gave Pf growth 96h 15µM*, SARS PLP yeast -4%, Sm TGR inh -6%, Pf growth 48h 3%, HCMV antiviral -30 and HCV inhibitor inconclusive.
Screening Cc1c(OC(=O)N(C)C)ccc2c1O/C(=C\c1ccco1)C2=O returned Pf growth 96h 34%, SARS PLP yeast -4%, Sm TGR inh 11µM*, Pf growth 48h 33%, HCMV antiviral 50 and HCV inhibitor -29%.
For CCOC(=O)C(C#N)=C(c1ccccc1)c1ccccc1 the results were Pf growth 96h inconclusive, Pf growth 48h -12% and HCMV antiviral -10.
Screening O=C(/C=C/[C@H]1O[C@@H](n2cnc3c(NC(=O)c4ccccc4)ncnc32)[C@H](O)[C@@H]1O)NCCc1ccc(F)cc1 returned HCMV antiviral 18.
`CC(=O)c1ccc(C(=O)N2CCCC(C(=O)c3cc(F)ccc3F)C2)s1` (centres undefined) gave Pf growth 96h 3%, SARS PLP yeast 0%, Sm TGR inh 5%, Pf growth 48h -2%, HCMV antiviral -28 and HCV inhibitor -2%.
`Cc1cc(Cl)ccc1OCCCC(=O)OCC(=O)Nc1cccc(S(N)(=O)=O)c1` gave Pf growth 96h 4%, SARS PLP yeast -1%, Sm TGR inh -9%, Pf growth 48h -18%, HCMV antiviral 55 and HCV inhibitor 3%.
`COc1cc2[nH]c(C(=O)Nc3ccc4c(c3)OCCO4)cc2c(OC)c1OC` gave Pf growth 96h inconclusive, SARS PLP yeast -2%, Sm TGR inh 5%, Pf growth 48h inconclusive, HCMV antiviral -36 and HCV inhibitor inconclusive.
Screening COc1ccc(-c2cn3c(C)c(C(=O)N4CCCc5ccccc54)sc3n2)cc1 returned HCMV antiviral inconclusive and HCV inhibitor 11µM*.
For COc1ccc(S(=O)(=O)Cc2ccc(C(=O)N3CCCC3)o2)cc1 the results were Pf growth 96h inconclusive, SARS PLP yeast 2%, Sm TGR inh 45µM*, HCMV antiviral -7 and HCV inhibitor -10%.
For Cc1cc(Nc2ccccc2)n(CCO)n1 the results were SARS PLP yeast -3%, Sm TGR inh -4%, Pf growth 48h 9%, HCMV antiviral 27 and HCV inhibitor 2%.
Cc1nc(N2CCN(c3ccccn3)CC2)c2c(C)c(C(=O)N3CCN(c4cccc(Cl)c4)CC3)sc2n1 was read as Pf growth 96h 1%, SARS PLP yeast 0%, Sm TGR inh 4%, Pf growth 48h inconclusive, HCMV antiviral -2 and HCV inhibitor -1%.
COc1ccc(C(C(=O)NC2CCCC2)N(C(=O)c2snc(C(N)=O)c2N)c2ccccc2OC)cc1OC (centres undefined) was read as Pf growth 96h 1%, SARS PLP yeast 1%, Sm TGR inh -11%, Pf growth 48h 9.3µM*, HCMV antiviral -25 and HCV inhibitor -9%.
`CC(=O)Nc1cc[n+](CC(=O)c2ccc(Cl)cc2)cc1` gave Pf growth 96h 9.3µM*, SARS PLP yeast 1%, Sm TGR inh 2%, Pf growth 48h inconclusive, HCMV antiviral -19 and HCV inhibitor inconclusive.
For Cc1nn(C)cc1NC(=O)CCSc1nc(-c2ccco2)cc(C(F)(F)F)n1 the results were SARS PLP yeast -2%, Sm TGR inh -30%, Pf growth 48h -17%, HCMV antiviral inconclusive and HCV inhibitor 11µM*.
`CCOC(=O)c1cccc(NC(=O)CSc2nnc(-c3ccncc3)n2CCCOC)c1` gave Pf growth 96h inconclusive, SARS PLP yeast 2%, Sm TGR inh 3%, Pf growth 48h -21%, HCMV antiviral -36 and HCV inhibitor -15%.
For CCc1cccc2c(C(=O)CN3C(=O)NC(C)(c4cccc5ccccc45)C3=O)c[nH]c12 (centres undefined) the results were Pf growth 96h 10µM*, SARS PLP yeast 1%, Sm TGR inh -6%, Pf growth 48h inconclusive, HCMV antiviral 54 and HCV inhibitor inconclusive.
Screening Cc1ccc(NS(=O)(=O)c2ccc3[nH]c4c(c3c2)CCCCCC4)cc1Cl returned Sm TGR inh 0% and HCMV antiviral -83*.
For O=C(c1ccc(S(=O)(=O)N2CCCCCC2)cc1)N1CCN(c2ccccc2)CC1 the results were Pf growth 96h -17%, SARS PLP yeast -3%, Sm TGR inh -5%, Pf growth 48h inconclusive, HCMV antiviral -8 and HCV inhibitor -2%.
Screening Cc1ccc(S(=O)(=O)N2CCN=C2SCc2ccc(Cl)c(Cl)c2)cc1 returned Pf growth 96h 11%, SARS PLP yeast 6%, Sm TGR inh -2%, Pf growth 48h 1%, HCMV antiviral 19 and HCV inhibitor 8%.
`Cc1ccc(F)c(NC(=O)Nc2ccc3snnc3c2)c1` gave Sm TGR inh 23% and HCMV antiviral -106*.
Screening Cc1ccc2nc3c(cc2c1)CC1(C(=O)N(C)C(=O)N(C)C1=O)C1CCCCN31 (centres undefined) returned SARS PLP yeast 3%, Sm TGR inh 7%, Pf growth 48h 43%, HCMV antiviral 84 and HCV inhibitor inconclusive.
Cc1cc(N=Cc2c(O)n(-c3cccc(C(F)(F)F)c3)c(=O)c3ccccc23)no1 was read as Pf growth 96h inconclusive, SARS PLP yeast 10%, Sm TGR inh -24%, Pf growth 48h inconclusive, HCMV antiviral 10 and HCV inhibitor 4%.
Screening COc1ccccc1C=NN=C1c2ccccc2-c2ccccc21 returned HCMV antiviral -15 and HCV inhibitor inconclusive.
